Structures are written as SMILES.

The target in the assay is Pro-neuregulin-1, membrane-bound isoform (Homo sapiens) (UniProt Q02297). In words: NRG1 binders on small-molecule microarrays, primary screen, psychiatric disease protein project, biochemical, small-molecule microarray, fluorescence 635/667 (AID 1075).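 Further: score combines 667 nm spot fluorescence with signal to noise.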 Conditions: NRG1 binding, 635 nm fluorescence, higher = more signal.
Sequence of Pro-neuregulin-1, membrane-bound isoform (Homo sapiens) (Q02297 whole entry, looked up, canonical isoform): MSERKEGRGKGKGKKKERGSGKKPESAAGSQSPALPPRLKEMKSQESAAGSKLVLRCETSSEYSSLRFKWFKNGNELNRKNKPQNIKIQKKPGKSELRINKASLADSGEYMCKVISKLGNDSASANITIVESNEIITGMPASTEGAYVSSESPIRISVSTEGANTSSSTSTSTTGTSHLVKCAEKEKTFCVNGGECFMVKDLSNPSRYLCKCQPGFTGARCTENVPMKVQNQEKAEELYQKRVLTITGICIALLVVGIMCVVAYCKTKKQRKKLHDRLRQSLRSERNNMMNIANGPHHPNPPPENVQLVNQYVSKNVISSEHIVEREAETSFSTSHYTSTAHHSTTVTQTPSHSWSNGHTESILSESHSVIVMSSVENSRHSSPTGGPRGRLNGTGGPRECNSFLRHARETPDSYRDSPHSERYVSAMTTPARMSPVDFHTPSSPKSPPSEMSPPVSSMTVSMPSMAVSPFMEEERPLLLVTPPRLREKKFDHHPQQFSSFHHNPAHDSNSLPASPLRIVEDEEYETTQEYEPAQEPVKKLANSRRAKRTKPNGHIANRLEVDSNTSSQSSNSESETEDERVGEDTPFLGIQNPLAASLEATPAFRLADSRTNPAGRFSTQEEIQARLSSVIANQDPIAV
The compound `O=C1O[C@H](c2ccccc2)[C@H](c2ccccc2)N2[C@H]1[C@@H](C(=O)Nc1nc3ccccc3s1)[C@]1(C(=O)Nc3ccc(C#CCCO)cc31)[C@H]2c1ccc(OCCO)cc1` came in with a composite z-score of 0.887. Then `O=C1OCCC/C=C\[C@H]2OC34C=CCN(Cc5ccccc5)C(=O)[C@H]3N(CCCCCCO)C(=O)[C@@H]4C12` (stereo partly specified), with 1.31; and `C=CC[C@]1(C(=O)N2CCCCC2)N=C(c2ccc(OCCCO)cc2)O[C@H]1c1ccccc1`, with 1.77; and `COc1ccc(C(=O)O[C@H]2CC[C@]3(C)C4=C(CCC3C2(C)C)[C@]2(C)CC[C@H]([C@H](C)CCCC(C)C)[C@@]2(C)CC4)cc1` (stereo partly specified), with 0.133. Then `C[C@]1(C(=O)NC2CC2)c2ccccc2C(=O)N(Cc2cc(C(F)(F)F)cc(C(F)(F)F)c2)[C@H]1c1ccc(CO)cc1`, with 0.354. The result for `NCCCCCNC(=O)[C@@H]1C[C@@H]2C(=O)NCC(=O)N2[C@@H]1c1ccc(O)cc1` reads 0.817; that for `[N-]=[N+]=Nc1ccccc1C[C@@]1(C(=O)NCCN2CCOCC2)N=C(c2ccc(OCCCO)cc2)O[C@@H]1c1ccccc1`, 1.6. Turning to `Cc1ccc(S[C@]2(C(=O)NC3CC3)CC(=O)N(C3Cc4ccccc4C3)[C@@H]2c2ccc(CO)cc2)cc1`, the composite z-score turned out to be 1.08.

Compound `C=C(/C(=C/C[C@@H](OC(C)=O)c1ccc(OCCO)cc1)c1cnc2ccccc2c1)C(C)C` gave a composite z-score of 0.213.

In the case of `CC1(C)[C@@H]2CC(C(O)C3C=CC4C(=O)N(c5ccccc5)C(=O)C4N3Nc3ccccc3)=C[C@H]1C2` (stereo partly specified), the composite z-score is 1.15.

Consider `COC(=O)[C@@]1(Cc2ccc(F)cc2)[C@H]2c3cc(C(=O)N4CCCC4)n(Cc4cc(C)n(C)n4)c3C[C@H]2CN1C(=O)c1ccccc1`, for which the composite z-score amounted to 2.3.

Source of the values: PubChem BioAssay.
